Measured values published in PubChem BioAssay.
For part of these data: Results with a measured potency or affinity are listed apart. The source made the active and inactive calls. Unless noted, how the calls were made is not given here.

How the values were obtained:
[1] = antimalarial activity against Dd2 strain (AID 2302;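 active means growth inhibition above 50% at the single 2 µM test dose, taken to imply half-maximal potency below 2 µM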;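 further: 0% = DMSO untreated growth and 100% = chloroquine plus artemisinin killed control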); details: P. falciparum Dd2 in RBCs, LDH growth readout, 72 h; at 2 µM; stronger effect = higher value
[2] = human hepatoma cell viability loss – ATP luminescence, cytotoxicity control for P. falciparum antimalarial project, primary screen (AID 2303;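 active means inhibition above 50%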;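 further: 0% = DMSO wells and 100% = digitonin-killed cells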); details: HepG2 viability, 24-48 h, at 10 µM, stronger effect = higher value
[3] = molecular target: L-lactate dehydrogenase (Plasmodium falciparum (isolate CDC / Honduras)) (UniProt Q27743); assay: PfLDH activity inhibition – cell lysate, 3D7 strain, counter-screen for P. falciparum growth inhibition project (AID 2304);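 further: 0% = vehicle and 100% = reference inhibitor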; details: P. falciparum 3D7 crude extract, LDH APAD/NBT absorbance; at 2 µM; stronger effect = higher value
Sequence of L-lactate dehydrogenase (Plasmodium falciparum (isolate CDC / Honduras)) (Q27743 whole entry, looked up): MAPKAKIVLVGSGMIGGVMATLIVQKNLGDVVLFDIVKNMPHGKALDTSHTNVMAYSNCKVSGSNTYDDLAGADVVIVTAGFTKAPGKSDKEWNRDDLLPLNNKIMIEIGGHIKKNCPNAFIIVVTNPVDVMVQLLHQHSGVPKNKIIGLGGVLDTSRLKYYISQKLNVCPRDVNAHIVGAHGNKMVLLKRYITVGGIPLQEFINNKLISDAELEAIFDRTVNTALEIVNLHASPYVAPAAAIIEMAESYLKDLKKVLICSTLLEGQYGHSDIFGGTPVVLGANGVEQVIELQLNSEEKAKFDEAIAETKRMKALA

[4] = inhibition of 3D7 malaria parasite growth – strain 3D7 (AID 2306);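 further: 0% = DMSO wells and 100% = chloroquine plus artemisinin control wells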; details: P. falciparum 3D7 erythrocytic growth, LDH absorbance, 72 h; at 2 µM; stronger effect = higher value
[5] = molecular target: Calcium-dependent protein kinase 1 (Plasmodium falciparum (isolate 3D7)) (UniProt P62344); assay: PfCDPK1 kinase inhibitors, biochemical, TCAMS library (AID 1159585; cut-off not given, nearly all actives have IC50 up to about 0.98 µM;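 further: inhibitors leave more ATP so luminescence rises with inhibition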); details: recombinant PfCDPK1, Kinase-Glo ATP depletion luminescence
Sequence of Calcium-dependent protein kinase 1 (Plasmodium falciparum (isolate 3D7)) (P62344 whole entry, looked up): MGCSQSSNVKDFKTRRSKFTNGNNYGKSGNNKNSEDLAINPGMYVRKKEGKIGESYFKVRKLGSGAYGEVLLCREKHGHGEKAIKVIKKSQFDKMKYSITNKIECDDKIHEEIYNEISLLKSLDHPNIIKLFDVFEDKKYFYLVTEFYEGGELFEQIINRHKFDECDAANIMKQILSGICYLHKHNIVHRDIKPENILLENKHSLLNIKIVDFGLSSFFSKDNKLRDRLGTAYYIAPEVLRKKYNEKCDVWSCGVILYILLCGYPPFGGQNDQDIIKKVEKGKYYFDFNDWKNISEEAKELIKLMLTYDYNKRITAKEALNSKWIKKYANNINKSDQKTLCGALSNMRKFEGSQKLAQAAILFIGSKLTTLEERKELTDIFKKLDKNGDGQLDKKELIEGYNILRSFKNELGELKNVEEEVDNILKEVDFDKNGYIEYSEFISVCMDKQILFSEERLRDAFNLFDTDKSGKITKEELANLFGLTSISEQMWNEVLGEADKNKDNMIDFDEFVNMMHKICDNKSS

[6] = molecular target: Plasmodium falciparum protein kinase 6 (PK6, PF3D7_1337100) (UniProt Q8IDW1); assay: PfPK6 kinase inhibitors, biochemical, TCAMS library (AID 1159586); details: recombinant PfPK6, Kinase-Glo ATP depletion luminescence
Sequence of Plasmodium falciparum protein kinase 6 (PK6, PF3D7_1337100) (Q8IDW1 1-305): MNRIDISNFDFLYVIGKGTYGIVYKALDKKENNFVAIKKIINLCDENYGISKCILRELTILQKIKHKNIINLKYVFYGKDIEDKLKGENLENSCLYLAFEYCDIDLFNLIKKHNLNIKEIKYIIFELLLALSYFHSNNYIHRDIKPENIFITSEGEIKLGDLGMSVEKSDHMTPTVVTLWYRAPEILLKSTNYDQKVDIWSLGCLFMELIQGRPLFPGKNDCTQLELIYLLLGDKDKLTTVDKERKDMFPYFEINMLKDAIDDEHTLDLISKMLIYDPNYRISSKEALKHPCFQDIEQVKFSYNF

[7] = molecular target: Protein kinase 7 (PK7), Plasmodium falciparum 3D7 (PF3D7_0213400) (UniProt Q7YTF7); assay: inhibition of Plasmodium PK7 catalytic activity – biochemical, TCAMS antimalarial set, Kinase-Glo luminescence (AID 1159587); details: recombinant PfPK7, Kinase-Glo ATP depletion luminescence
Sequence of Protein kinase 7 (PK7), Plasmodium falciparum 3D7 (PF3D7_0213400) (Q7YTF7 1-343): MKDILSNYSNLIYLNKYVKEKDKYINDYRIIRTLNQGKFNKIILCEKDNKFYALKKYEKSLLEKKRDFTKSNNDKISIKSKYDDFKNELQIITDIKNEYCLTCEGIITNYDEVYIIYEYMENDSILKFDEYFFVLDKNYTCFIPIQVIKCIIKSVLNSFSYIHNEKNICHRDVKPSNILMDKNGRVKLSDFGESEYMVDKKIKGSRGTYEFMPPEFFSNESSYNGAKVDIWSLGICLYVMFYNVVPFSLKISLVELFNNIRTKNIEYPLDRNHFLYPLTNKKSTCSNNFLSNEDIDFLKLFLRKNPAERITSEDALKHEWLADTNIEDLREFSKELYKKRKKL

[8] = molecular target: Calcium-dependent protein kinase 4 (Plasmodium falciparum (isolate 3D7)) (UniProt Q8IBS5); assay: PfCDPK4 kinase inhibitors, biochemical, TCAMS library (AID 1159588; cut-off not given, nearly all actives have IC50 up to about 0.91 µM); details: recombinant PfCDPK4, Kinase-Glo ATP depletion luminescence
Sequence of Calcium-dependent protein kinase 4 (Plasmodium falciparum (isolate 3D7)) (Q8IBS5 whole entry, looked up): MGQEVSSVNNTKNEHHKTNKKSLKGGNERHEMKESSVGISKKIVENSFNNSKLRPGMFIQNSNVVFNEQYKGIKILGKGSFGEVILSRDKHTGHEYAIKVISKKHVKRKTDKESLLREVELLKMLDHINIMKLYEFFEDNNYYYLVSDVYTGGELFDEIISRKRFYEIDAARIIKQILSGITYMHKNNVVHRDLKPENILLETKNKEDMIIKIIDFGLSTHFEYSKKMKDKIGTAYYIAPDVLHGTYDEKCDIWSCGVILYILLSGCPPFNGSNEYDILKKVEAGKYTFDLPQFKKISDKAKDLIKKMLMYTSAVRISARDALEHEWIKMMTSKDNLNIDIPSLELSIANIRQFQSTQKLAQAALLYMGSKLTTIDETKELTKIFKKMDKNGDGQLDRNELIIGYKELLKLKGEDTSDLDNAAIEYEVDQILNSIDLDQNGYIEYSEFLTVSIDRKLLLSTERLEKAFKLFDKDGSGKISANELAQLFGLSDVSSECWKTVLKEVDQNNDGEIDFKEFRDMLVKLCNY

Cc1ccc2[nH]c(-c3ccc(C(=O)NCc4ccc(Cl)c(Cl)c4)cc3)nc2c1C
active: growth inhibition [4] 96%
inactive: growth inhibition [1] 26% | inhibition [2] 19% | inhibition [3] 5% | outcome [5] | outcome [6] | outcome [7] | outcome [8]

O=C(N[C@@H](Cc1ccccc1)[C@H](O)CNC1CCCc2ccccc21)c1cc(C2CCCC2)cc(N2CCCC2=O)c1 (some centres undefined)
inactive: inhibition [2] 31% | inhibition [3] -7% | outcome [5] | outcome [6] | outcome [7] | outcome [8]
active: growth inhibition [1] 99% | growth inhibition [4] 97%

Clc1ccc(-c2cc(-c3csc(NCCN4CCCCC4)n3)on2)cc1
active: inhibition [2] 81% | growth inhibition [4] 91%
inactive: growth inhibition [1] 30% | inhibition [3] -9% | outcome [5] | outcome [6] | outcome [7] | outcome [8]

CS(=O)(=O)CCNc1nccc(N2CCc3ncnc(Nc4ccc(OCc5cccc(F)c5)c(Cl)c4)c3C2)n1
active: growth inhibition [1] 100% | growth inhibition [4] 101%
inactive: inhibition [2] 8% | inhibition [3] -4% | outcome [5] | outcome [6] | outcome [7] | outcome [8]

Fc1ccc2c(NN=Cc3ccccc3)ccnc2c1
active: growth inhibition [1] 99% | growth inhibition [4] 100%
inactive: inhibition [2] 1% | inhibition [3] 2% | outcome [5] | outcome [6] | outcome [7] | outcome [8]

O=S(=O)(/C=C/c1ccccc1)N(Cc1ccc(-c2ccc(CNCCc3ccccc3)cc2)cc1)CC1CCCCN1 (centres undefined)
inactive: inhibition [3] -2% | outcome [5] | outcome [6] | outcome [7] | outcome [8]
active: growth inhibition [1] 96% | inhibition [2] 99% | growth inhibition [4] 100%

Cc1ccc(Nc2nc(NN=Cc3cccc([N+](=O)[O-])c3)nc(Nc3ccccc3)n2)c(C)c1
active: growth inhibition [1] 97% | growth inhibition [4] 91%
inactive: inhibition [2] 9% | inhibition [3] 4% | outcome [5] | outcome [6] | outcome [7] | outcome [8]

COc1ccc(-c2cnc(N)c(-c3ccc(O)c(OC)c3)c2)cn1
inactive: inhibition [2] 23% | inhibition [3] -1% | outcome [5] | outcome [6] | outcome [7] | outcome [8]
active: growth inhibition [1] 98% | growth inhibition [4] 97%

O=c1cc(NCCCNCc2cn(S(=O)(=O)c3ccccc3)c3ccccc23)[nH]c2ccccc12
active: growth inhibition [4] 91%
inactive: growth inhibition [1] 29% | inhibition [2] 17% | inhibition [3] -2% | outcome [5] | outcome [6] | outcome [7] | outcome [8]

COc1ccc(CCN(C)CCOc2ccc(NC(=O)c3cc(SC)cc4c(=O)c5ccccc5[nH]c34)cc2)cc1OC
active: growth inhibition [4] 87%
inactive: growth inhibition [1] 44% | inhibition [2] 7% | inhibition [3] 0% | outcome [5] | outcome [6] | outcome [7] | outcome [8]

Cc1cc(Cc2ccc(S(=O)(=O)c3cc4c(cc3O)CCN(C)CC4)cc2)ccc1Cl
active: growth inhibition [4] 96%
inactive: growth inhibition [1] 12% | inhibition [2] 7% | inhibition [3] 0% | outcome [5] | outcome [6] | outcome [7] | outcome [8]

COc1ccc2ccccc2c1CON1C(N)=NC(N)=NC1(C)C
active: growth inhibition [4] 94%
inactive: growth inhibition [1] 5% | inhibition [2] 25% | inhibition [3] -7% | outcome [5] | outcome [6] | outcome [7] | outcome [8]

COC[C@H]1CCCN1Cc1ccc(-c2ccc(-c3nc4ccccc4[nH]3)s2)cc1
active: growth inhibition [1] 58% | growth inhibition [4] 95%
inactive: inhibition [2] 18% | inhibition [3] -2% | outcome [5] | outcome [6] | outcome [7] | outcome [8]

COc1cc(Nc2nccc(NCC(O)c3ccc(C(F)(F)F)cc3)n2)cc(OC)c1OC (centres undefined)
active: growth inhibition [4] 91%
inactive: growth inhibition [1] 14% | inhibition [2] 45% | inhibition [3] -2% | outcome [5] | outcome [6] | outcome [7] | outcome [8]

O=C(Nc1cccc(-c2csc(NC(=O)c3ccc4ccccc4c3)n2)c1)c1ccc2ccccc2c1
inactive: growth inhibition [1] 35% | inhibition [2] 3% | inhibition [3] -2% | outcome [5] | outcome [6] | outcome [7] | outcome [8]
active: growth inhibition [4] 89%

COc1ccc(-c2cccc(NC(=O)c3cccc(Cl)c3)c2)cc1CN1CCCC1
inactive: inhibition [2] 45% | inhibition [3] 1% | outcome [5] | outcome [6] | outcome [7] | outcome [8]
active: growth inhibition [1] 66% | growth inhibition [4] 99%

COc1ccc2nccc([C@@H](O)CN3CCC(NC(=O)c4cc5c(F)cc(F)cc5[nH]4)CC3)c2n1
active: growth inhibition [1] 74% | growth inhibition [4] 101%
inactive: inhibition [2] 32% | inhibition [3] -3% | outcome [5] | outcome [6] | outcome [7] | outcome [8]

Cc1[nH]c(-c2ccc(F)cc2)cc1C(=O)NC1CCN(Cc2ccccc2)CC1
active: growth inhibition [4] 84%
inactive: growth inhibition [1] 9% | inhibition [2] 6% | inhibition [3] -2% | outcome [5] | outcome [6] | outcome [7] | outcome [8]
